# TRHR agonist = TRH receptor (human) agonism. P34981. TRHR cells, calcium flux fluo-8, FDSS agonist mode. activation, % at 2 µM. hit rate 0.18% among 360,000. AID 493084; note: 0% is about no effect
#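 Fluo-8-loaded TRHR cells; 10 s baseline, compound added, kinetic Ca2+ fluorescence read 1/s, agonist mode.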
# D1 ag = agonists of human D1 dopamine receptor. P21728. HEK293 T-REx D1 cells, calcium flux, agonist mode. activation, % at 2 µM. hit rate 1% among 360,000. AID 504660; note: 0% is about no effect
# Target sequence (P21728 whole entry, looked up): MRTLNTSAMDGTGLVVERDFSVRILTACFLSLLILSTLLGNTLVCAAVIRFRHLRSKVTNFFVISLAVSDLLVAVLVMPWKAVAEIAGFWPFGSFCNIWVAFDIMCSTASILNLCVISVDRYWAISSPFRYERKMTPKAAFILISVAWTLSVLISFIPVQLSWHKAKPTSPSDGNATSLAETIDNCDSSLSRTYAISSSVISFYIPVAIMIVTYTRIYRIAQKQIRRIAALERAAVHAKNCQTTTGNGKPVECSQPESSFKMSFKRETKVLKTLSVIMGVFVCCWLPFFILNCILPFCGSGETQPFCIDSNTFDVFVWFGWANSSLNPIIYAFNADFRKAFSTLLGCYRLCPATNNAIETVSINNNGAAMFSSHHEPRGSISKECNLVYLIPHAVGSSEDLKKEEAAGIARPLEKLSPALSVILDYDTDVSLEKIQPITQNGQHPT
#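 Tetracycline-induced HEK293 TREx D1 cells, force-coupled to calcium signalling, were dye-loaded with a no-wash calcium kit. Compound was pin-added after a 10 s baseline. Fluorescence was read kinetically at 1 cycle/s for 180 s, with calcium rises flagged as agonism.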
# TRHR PAM = allosteric enhancers of human TRH receptor; P34981; TRHR cells, fluo-8 calcium fluorescence, EC20 TRH enhancement; enhancement, % at 2 µM; hit rate 0.66% among 360,000; in the data active = enhancement above about 30%; note: 0% is about no effect
#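 Enhancer read-out: after compound pinning and an initial kinetic agonist-mode read, an EC20 of TRH (10 nM final) was injected and fluo-8 calcium signal (Ex 480/Em 530) followed at 1 s/cycle for 100 cycles in TRHR-expressing cells.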
# D1 potentiator = human D1 dopamine receptor positive modulation. hit rate 0.036% among 360,000. HEK293 TREx D1 cells, calcium flux, dopamine EC20 potentiation. P21728. potentiation, % at 10 µM; in the data active = potentiation above about 30%; note: 0% is about no effect
# D1 antagonist = blocks dopamine activation of the human D1 receptor; activity change, negative = inhibition, % at 10 µM; P21728; HEK293 TREx D1 cells, calcium flux, dopamine EC80; hits give low values; hit rate 3.2% among 360,000; in the data active = activity change below about -30%; note: % is set by controls: 0 for no effect and ±100 for the full control effect
#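 After overnight tetracycline induction at 30 C, force-coupled D1 HEK293 cells took up a no-wash calcium dye at room temperature. Compounds were added and monitored 180 s, and the response to EC80 dopamine was then recorded.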
# * hit, by the source's call; x = no result given. Compounds with a hit are over-represented: about 4.7% of the library has one in this group of screens. Cut-off read from the data, not from the text of the source, unless noted: active = activation above about 30%; inactive = the rest.
SMILES,TRHR agonist,D1 ag,TRHR PAM,D1 potentiator,D1 antagonist
Nc1c2c(nc3sc4c(c13)CCCCC4)CCCC2,-1.7,20.1,3.3,-12.5,-41.6*
Cc1cccc(Cn2cccc(C(=O)Nc3cc(C)on3)c2=O)c1,0.2,3.8,-4.5,4.7,x
Ic1ccccc1CN[C@@H]1C2CCN(CC2)[C@@H]1C(c1ccccc1)c1ccccc1,-0.5,83.5*,8.5,23.6,-31.2*
COCCCn1c(N)c(C(=O)OC(C)COC)c2nc3ccccc3nc21 (stereo not given),-2.3,0.0,-0.7,-3.5,-32.4*
CN1CCC(c2c[nH]c3ccccc23)C1 (stereo not given),-2.1,5.6,12.8,-5.2,-31.9*
Cc1ccc(NC(=O)CN2C(=O)CN=C(c3ccccc3)c3ccccc32)cc1Cl,0.2,3.9,-2.5,-4.1,-0.8
COc1ccccc1-n1c(/C=C/c2ccccc2)nc2ccccc2c1=O,0.6,-1.3,4.7,2.9,14.1
C=C(C)CN1CC[C@]23c4c5ccc(O)c4O[C@H]2c2[nH]c4ccccc4c2C[C@@]3(O)C1C5,0.0,-1.0,7.7,-3.9,-80.3*
CN1CC[C@@]23CCCC[C@@H]2[C@@H]1Cc1ccc(O)cc13,-0.6,7.3,-3.1,-2.6,-32.4*
CC(=O)OC1(c2ccccc2)CCN(C)C2CCCCC21 (stereo not given),1.7,8.3,-0.2,-0.9,8.4
CCc1ccc(OCC(=O)N2CCN(CCc3ccncc3)CC2)cc1,-1.9,9.7,3.6,0.3,-8.6
O=C1NC(=O)C(=Cc2ccc(OCC(=O)N3CCOCC3)cc2)C(=O)N1,-2.7,2.8,6.0,0.1,-36.8*
c1cncc(CNC2=NCCCCC2)c1,0.9,3.1,-8.5,-0.9,-46.6*
Nc1c(C(=O)NCCN2CCOCC2)c2nc3ccccc3nc2n1Cc1ccco1,2.2,4.3,-4.1,-2.9,-41.6*
CN(C)C(=O)Oc1ccc(OC(=O)N(C)C)cc1,0.5,0.8,6.6,-0.8,-5.5
CN(C)C(=O)Oc1ccc(OCc2nc3ccccc3[nH]2)cc1,0.2,16.0,-3.7,-7.6,-47.5*
CCN(CC)CCNCC(=O)Nc1ccc(Cl)cc1C(=O)c1ccccc1,0.2,1.4,-2.1,-4.0,-38.5*
CCCCNC(=S)N1CCn2cccc2C1c1cccnc1 (stereo not given),0.1,5.3,-4.3,-0.5,4.4
Cc1ccc(NC2=NCCCS2)cc1Cl,-1.2,4.9,9.1,-3.4,1.1
C=CCn1cc(C=C2C(=O)N(C)C(=O)N(C)C2=O)c2ccccc21,-0.3,2.7,0.3,1.4,8.3
N#Cc1cc2c(nc1SCC(=O)Nc1ccc(OC(F)(F)F)cc1)C1CCN2CC1,0.1,21.2,-0.3,-0.3,-20.4
O=C(COc1cccc(Cl)c1)N1CCN(CCc2ccncc2)CC1,-1.0,-0.8,2.9,-0.3,-7.3
CN1CCN(Cc2ccc3ccccc3c2)CC1,0.2,8.4,-7.2,-1.8,1.6
O=c1[nH]c(=S)n(-c2ccccc2)c(O)c1C=NCc1ccccn1,-1.6,2.8,-4.1,-1.1,-43.6*
Cc1nnc(NC(=O)c2cccn(Cc3cccc([N+](=O)[O-])c3)c2=O)s1,0.2,-1.3,3.6,0.8,x
SMILES,TRHR agonist,D1 ag,TRHR PAM,D1 potentiator,D1 antagonist
CN(CCOc1ccc(C=C2C(=O)NC(=O)NC2=O)cc1)c1ccccn1,0.1,6.0,6.2,-3.0,25.1
C=C1CC[C@@]2(O)[C@H]3Cc4ccc(O)c5c4[C@@]2(CCN3CC2CC2)[C@H]1O5,-0.3,0.7,-8.1,1.4,-15.4
COc1ccc(NC(=S)NC(NC(=O)CF)C(Cl)(Cl)Cl)cc1[N+](=O)[O-] (stereo not given),0.0,3.6,-4.9,-1.6,-20.8
Cc1ccc2scc(N3CCN(C)CC3)c(=O)c2c1,-0.8,3.6,3.1,1.6,19.0
Cc1ncc(CNC(=O)N(CCCl)N=O)c(N)n1,-0.1,-2.0,-1.4,-5.8,-1.9
CN1CCC(N(C)c2nc(-c3ccc([N+](=O)[O-])cc3)nc3ccccc23)CC1,3.0,36.5*,0.8,-3.0,-7.3
COCCCNC(=O)c1c(NC(=O)c2ccccc2Cl)n(Cc2ccccc2)c2nc3ccccc3nc12,9.4,39.8*,-6.3,-2.6,2.4
c1cncc(CNC2CCCC2)c1,0.7,2.9,5.6,-3.2,8.4
COc1ccc(CN2C(=O)NC(=O)/C(=C/c3ccc(OC)c(OC)c3OC)C2=O)cc1,-1.4,6.9,7.4,-1.6,-34.7*
CCN1CCN(S(=O)(=O)c2ccc(Cl)nc2)CC1,-0.1,5.7,-4.8,-4.3,-34.8*
CC1(C)CN=C(Nc2ccc(F)c(F)c2)S1,10.2,20.1,-3.2,x,-8.2
CNC(=S)N1CCn2cccc2C1c1cccnc1 (stereo not given),0.6,3.4,1.7,2.5,-32.7*
CCn1c(O)c(/C=N/NC(=O)c2ccncc2)c(=O)[nH]c1=S,-0.4,2.7,9.6,-0.5,-31.0*
CCCCn1c(O)c(C(=O)/C=C/c2c[nH]c3ccccc23)c(=O)[nH]c1=O,-0.1,0.6,8.7,-4.1,0.9
CC(Cc1ccccc1Sc1ccccc1O)N(C)C (stereo not given),2.1,40.3*,15.8,-0.2,-38.5*
CCN(CC)C(=O)c1ccc(NC(=O)c2cccc(S(=O)(=O)N3CCN(Cc4ccccc4)CC3)c2)cc1,0.4,4.9,-1.6,-6.7,-32.3*
O=c1c2ccccc2nc(/C=C\c2ccccc2F)n1-c1ccc(O)cc1,-0.1,-1.8,1.7,-1.4,-6.5
C=C1C2C[C@H](O)C(C)(C)[C@@]2(O)[C@H](O)C[C@]23C[C@@](C)(O)[C@H](CC[C@H]12)[C@H]3OC(C)=O (stereo not given in full),-0.2,0.4,1.1,-2.6,-34.0*
CCCCCCOc1ccc(CN2CCN(C)CC2)cc1,2.4,30.8*,2.0,-9.6,-17.8
CC1(C)CN=C(Nc2ccc(F)c(Cl)c2)S1,5.2,33.9*,-2.2,4.9,1.6
COc1cc(/C=C/c2nc3ccccc3c(=O)n2-c2ccccc2O)ccc1O,36.3*,49.5*,9.6,-4.8,4.2
CN(C)CCCNCC(=O)Nc1ccc(Cl)cc1C(=O)c1ccccc1,-1.3,1.8,-3.7,1.6,-1.0
CC(Cc1ccccc1)N1Cc2ccccc2C1 (stereo not given),0.2,2.3,9.9,-5.8,14.1
O=C(OCC(=O)c1ccc([N+](=O)[O-])cc1)/C(=C/c1ccc(Cl)cc1)NC(=O)c1ccccc1,-2.6,3.2,-4.9,1.5,-34.1*
COc1ccccc1-n1c(/C=C/c2ccc(O)cc2)nc2ccccc2c1=O,0.7,1.9,38.6*,0.2,-30.1*
NCC(O)c1cc(O)c(O)cc1F (stereo not given),0.7,37.2*,-4.1,-6.4,-85.1*
O=C(COC(=O)Cc1ccccc1)NNC(=O)c1ccc([N+](=O)[O-])cc1,-0.5,1.1,1.7,-2.6,-1.3
N#Cc1c(/N=C/c2ccc(O)cc2O)sc2c1C1CCN2CC1,11.0,34.3*,8.9,-3.5,-21.9

# Compound activity deposited in PubChem BioAssay by National Center for Advancing Translational Sciences (NCATS).
